# Assay results reported in PubChem BioAssay (NCI).
# The panel holds about 83,000 compounds, 20% with a hit somewhere; the sample as a whole holds those more often.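 Results are percent growth after 48 hours of single-concentration exposure. 100 means growth as in untreated cells, lower positive values show inhibition; negative values down to -100 show cell death.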 A number with no mark means an inactive call. The source made the active and inactive calls. How the source made its calls: active means growth percent below 10; inactive means the rest.
# Legend:
# Experiment in all cases: NCI-60 one-dose screen, 48 h (100 = growth as untreated, 0 = no growth, -100 = all killed)
# Details in all cases: 10 µM unless noted
# [1] = tested on: HCT-15 colon
# [2] = tested on: HT29 colon
# [3] = tested on: SNB-19 CNS
# [4] = tested on: U251 CNS
# [5] = tested on: PC-3 prostate
# [6] = tested on: SK-MEL-5 melanoma
# [7] = tested on: UACC-62 melanoma
# [8] = tested on: LOX IMVI melanoma
# [9] = tested on: SK-MEL-28 melanoma
# [10] = tested on: SK-MEL-2 melanoma
# [11] = tested on: SN12C renal
# [12] = tested on: UO-31 renal
# [13] = tested on: TK-10 renal
# [14] = tested on: ACHN renal
# [15] = tested on: CAKI-1 renal
# [16] = tested on: A498 renal
# [17] = tested on: CCRF-CEM leukemia
# [18] = tested on: MOLT-4 leukemia
# [19] = tested on: EKVX NSCLC
SMILES,growth [1],growth [2],growth [3] [%],growth [4],growth [5],growth [6],growth [7],growth [8],growth [9],growth [10],growth [11],growth [12],growth [13],growth [14],growth [15],growth [16],growth [17],growth [18],growth [19] [%]
Cc1csc(NC(c2ccc(Br)cc2)c2c(C)nc3ccccn23)n1 (stereo unspecified),88.8%,72.4%,94.2,88.8%,71.5%,94.7%,81.9%,90.9%,108%,86.2%,94.8%,55.9%,116%,97.5%,80.8%,67.3%,89.1%,87.1%,–
O=C(Nc1cccc(-n2cc(-c3ccncc3)c(-c3ccc(Cl)c(O)c3)n2)c1)Nc1cc(C(F)(F)F)cc(C(F)(F)F)c1,-7.23% (active),-56% (active),11.3,-83.8% (active),-32.4% (active),-94.7% (active),-65.6% (active),-94.1% (active),-62.4% (active),-73.7% (active),-36.1% (active),-34.4% (active),-24.6% (active),8.48% (active),8.94% (active),-18.6% (active),-16% (active),-18.5% (active),–
O=[N+]([O-])c1ccc(/C=C/C2(CCl)OCCO2)cc1,109%,92.5%,95.6,97.3%,96.4%,104%,89.8%,80.6%,112%,91.7%,102%,95.3%,103%,116%,–,113%,62.4%,45.8%,–
COc1cc(/C(C#N)=C/c2ccc3c(c2OC)OCO3)cc2c1OCO2,33%,0.067% (active),31.2,18.9%,40.8%,36.9%,18.5%,24.2%,45.7%,–,36.6%,41.7%,54.3%,51.6%,42.9%,8.92% (active),–,50.6%,45.9
Fc1ccc(Nc2nc(NCCNc3ccnc4cc(Cl)ccc34)nc(N3CCOCC3)n2)cc1,10.5%,-45.5% (active),86.7,39%,38.2%,43.2%,47.7%,15.5%,-98.5% (active),50.7%,63.8%,45.2%,86.2%,55.4%,76.9%,8.73% (active),49.1%,25.2%,–
COc1cc(-c2nn(-c3cccc(NC(=O)Nc4ccc(Cl)c(C(F)(F)F)c4)c3)cc2-c2ccncc2)ccc1Cl,9.91% (active),-0.5% (active),26.4,-20.9% (active),-19% (active),-65.3% (active),-43.8% (active),1.06% (active),8.8% (active),-57.8% (active),12.6%,11%,12.6%,9.33% (active),14.7%,-6.71% (active),-8.04% (active),-2.38% (active),–
O=S(=O)(NCCNc1nccc(-c2c(-c3ccc(O)cc3)nc3sccn23)n1)c1cccc2ccccc12,100%,102%,99.7,95.3%,97.5%,102%,106%,101%,111%,124%,97.7%,85.1%,98.2%,107%,99.7%,104%,97.8%,87.6%,–
Cc1cc(C2=NNC(=O)Cc3cc4c(cc32)OCCO4)cc(C)c1N,31.7%,7.97% (active),48,36.6%,49.1%,10.2%,44.1%,39.7%,42.3%,–,43.6%,40%,60.6%,48.7%,40.4%,24.2%,–,52.2%,59.6
